# Test results reported in PubChem BioAssay (NCATS).
# Values joined by “and” are separate entries in the source; they are usually repeats but may differ in a detail not shown here. Identical values can stand only once. Records with an inconclusive call do not appear. Where a call stands in place of a potency, no number is given. A number with no mark means an inactive call. Active and inactive are the calls of the source. The call rests on the fitted dose curve; in most records, active means well fitted curve in the direction sought with a large enough effect; inconclusive means small, poorly fitted or top-dose-only effect, or another doubt; inactive means no such curve, though single readings can be large; an effect the other way counts as inactive or inconclusive.
# Assays:
# [1] = molecular target: Cellular tumor antigen p53 (Homo sapiens) (UniProt P04637); assay: Primary qHTS for small molecule compounds that upregulate eGFP-tagged delta133p53alpha (in N-terminal) cells. (AID 2060322); conditions: NCI-H358 eGFP-delta133p53alpha fluorescence, 24 h; activation: hits give high values; further: nearly all actives have a fitted effect of over 75% in size; further: potency means the concentration at half of the fitted maximal effect
# Sequence of Cellular tumor antigen p53 (Homo sapiens) (P04637 whole entry, looked up): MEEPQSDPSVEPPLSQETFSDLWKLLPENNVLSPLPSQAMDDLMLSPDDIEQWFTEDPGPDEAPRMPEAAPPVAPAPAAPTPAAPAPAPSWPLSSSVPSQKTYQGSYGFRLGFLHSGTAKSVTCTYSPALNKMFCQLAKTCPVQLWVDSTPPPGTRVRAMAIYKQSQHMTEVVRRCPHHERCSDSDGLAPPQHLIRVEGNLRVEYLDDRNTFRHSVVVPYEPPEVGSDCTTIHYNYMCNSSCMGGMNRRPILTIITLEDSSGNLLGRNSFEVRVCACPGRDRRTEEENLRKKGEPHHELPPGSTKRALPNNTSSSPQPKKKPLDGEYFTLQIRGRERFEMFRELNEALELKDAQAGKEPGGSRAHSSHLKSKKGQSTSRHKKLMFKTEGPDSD
# How it was run: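 NCI-H358 cells pre-induced 24 h with 10 ng/ml doxycycline to express N-terminal eGFP-delta133p53alpha, then dosed 24 h at 37C without doxycycline; fixed, Hoechst-stained, GFP intensity by laser scanning cytometry, normalized to DMSO (0%) and 57.5 uM 5-azacytidine (100%).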
# [2] = molecular target: Aldehyde dehydrogenase, mitochondrial (Homo sapiens) (UniProt P05091); assay: qHTS for Inhibitors of the Aldehyde Dehydrogenase Family (ALDH2) Primary screen (AID 2061308); conditions: ALDH2 enzyme inhibition qHTS, 1536-well; series mostly up to 56 µM; further: nearly all actives have a fitted effect of over 55% in size
# [3] = molecular target: Retinaldehyde dehydrogenase 3 (Homo sapiens) (UniProt P47895); assay: qHTS for Inhibitors of the Aldehyde Dehydrogenase Family (ALDH1A3) Primary screen (AID 2061315); conditions: ALDH inhibition qHTS; series mostly up to 56 µM
# [4] = BET inhibitor-based combinations targeting novel dependencies in MECOM-rearranged (r) AML: SET-2 cell line (AID 2202231); conditions: SET-2 AML cells viability, CellTiter-Glo luminescence, 48 h; viability: hits give low values, concentration not given here; further: nearly all actives have a fitted effect of over 35% in size; further: potency means the concentration at half of the fitted maximal effect
# How it was run: (§1)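 Luminescent ATP readout (CellTiter-Glo) after 48 hr drug exposure gives viability. Curves span 11 concentrations and are normalized to DMSO and empty wells. Activity is reported as area under the curve and its Z-transform within each cell line.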
# [5] = BET inhibitor-based combinations targeting novel dependencies in MECOM-rearranged (r) AML: UCSD-AML1 cell line (AID 2202235); conditions: UCSD-AML1 AML cells viability, CellTiter-Glo, 48 h; series mostly up to 46 µM; further: nearly all actives have a fitted effect of over 40% in size; further: potency means the concentration at half of the fitted maximal effect
# How it was run: (§2)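 Luminescent ATP readout (CellTiter-Glo, 15 min at room temperature) after 48 hr drug exposure gave viability. Dose-response curves, normalized to DMSO and empty-well controls, were summarized as area under the curve and its mean-centred Z-score.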
# [6] = BET inhibitor-based combinations targeting novel dependencies in MECOM-rearranged (r) AML: AML-194 cell line (AID 2202237; further: nearly all actives have a fitted effect of over 40% in size; further: potency means the concentration at half of the fitted maximal effect); conditions: AML-194 (MECOM-r AML) viability, CellTiter-Glo, 48 h; series mostly up to 46 µM
# How it was run: as §1
# [7] = BET inhibitor-based combinations targeting novel dependencies in MECOM-rearranged (r) AML: OCI-AML3 cell line (AID 2202232); conditions: CellTiter-Glo luminescence, 48 h; Potency: OCI-AML3 viability; series mostly up to 46 µM; further: nearly all actives have a fitted effect of over 35% in size; further: potency means the concentration at half of the fitted maximal effect
# How it was run: as §1
# [8] = BET inhibitor-based combinations targeting novel dependencies in MECOM-rearranged (r) AML: HNT-34 cell line (AID 2202234); conditions: HNT-34 AML viability, CellTiter-Glo luminescence, 48 h; series mostly up to 46 µM; further: nearly all actives have a fitted effect of over 35% in size
# How it was run: as §2
# [9] = BET inhibitor-based combinations targeting novel dependencies in MECOM-rearranged (r) AML: AML-191 cell line (AID 2202236; further: nearly all actives have a fitted effect of over 35% in size; further: potency means the concentration at half of the fitted maximal effect); conditions: AML-191 viability, CellTiter-Glo luminescence, 48 h; series mostly up to 46 µM
# How it was run: as §1
# [10] = BET inhibitor-based combinations targeting novel dependencies in MECOM-rearranged (r) AML: MV-4-11 cell line (AID 2202233); conditions: MV-4-11 AML viability, CellTiter-Glo luminescence, 48 h; series mostly up to 46 µM; further: nearly all actives have a fitted effect of over 45% in size; further: potency means the concentration at half of the fitted maximal effect
# How it was run: as §2
smiles,measurement,setting,value
C/C=C(/C)C(=O)O[C@H]1C(C)=C2[C@H]([C@@H]1OC(=O)CCCCCCC)[C@@](C)(OC(C)=O)C[C@H](OC(=O)CCC)[C@@]1(O)[C@H]2OC(=O)[C@@]1(C)O,Potency,[1],33800 nM (active)
same,Potency,[2],inactive
same,Potency,[3],inactive
same,Potency,[4],263 nM (active)
same,Potency,[5],132 nM (active)
same,Potency,[6],2090 nM (active)
O=C(O)CNC(=O)c1c(O)c2ccccc2n(Cc2ccccc2)c1=O,activation,[1],-9.57% and 9.82%
same,Potency,[2],inactive
same,Potency,[3],inactive
same,viability,[4],107%
same,Potency,[7],inactive
same,Potency,[8],inactive
same,Potency,[9],inactive
same,Potency,[6],inactive
N#CC(O[C@@H]1O[C@H](CO)[C@@H](O)[C@H](O)[C@H]1O)c1ccccc1 (stereo partly drawn),activation,[1],13%
same,Potency,[2],inactive
same,Potency,[3],inactive
CC(=O)O[C@@H]1[C@H]2CC[C@H]3[C@@](C)(O)[C@@H]4C[C@H](O)C(C)(C)[C@@]4(O)[C@H](O)C[C@@]13C[C@@]2(C)O,activation,[1],6.87%
same,Potency,[2],inactive
same,Potency,[3],inactive
CCNC(=O)C[C@@H]1N=C(c2ccc(Cl)cc2)c2cc(OC)ccc2-n2c(C)nnc21,activation,[1],-15.8% and 11.6%
same,Potency,[2],inactive
same,Potency,[3],inactive
same,Potency,[4],2630 nM (active)
same,Potency,[7],742 nM (active)
same,Potency,[5],833 nM (active)
O=C(N[C@@H](COc1ccc2[nH]c(=O)[nH]c2c1)c1ccccc1)c1cccn(Cc2ccc(F)c(F)c2)c1=O,Potency,[1],30600 nM (active)
same,Potency,[2],inactive
same,Potency,[3],inactive
same,Potency,[7],10500 nM (active)
CNC(=O)c1ccc(N2C(=S)N(c3ccc(C#N)c(C(F)(F)F)c3)C(=O)C23CCC3)cc1F,activation,[1],38.4% and -8.11%
same,Potency,[2],inactive
same,Potency,[3],inactive
same,viability,[4],101%
same,Potency,[9],inactive
same,Potency,[6],inactive
O=C(Oc1ccc([N+](=O)[O-])cc1)N1CCC(C(O)(c2ccc3c(c2)OCO3)c2ccc3c(c2)OCO3)CC1,activation,[1],9.18% and -1.67%
same,Potency,[2],inactive
same,Potency,[3],inactive
same,viability,[4],104%
same,Potency,[10],inactive
same,Potency,[5],inactive
same,Potency,[9],inactive
same,Potency,[6],inactive
COCC1OC(=O)c2coc3c2C1(C)C1=C(C3=O)C2CCC(=O)C2(C)CC1O (stereo not drawn),activation,[1],-7.63%
same,Potency,[2],inactive
same,Potency,[3],inactive
C[C@]12CC[C@H](OC3OC(CO)C(O)C(O)C3OC3OC(CO)C(O)C(O)C3O)C[C@@H]1CC[C@@H]1C2CC[C@]2(C)[C@@H](C3=CC(=O)OC3)CC[C@]12O (stereo partly drawn),activation,[1],13.4%
same,Potency,[2],inactive
same,Potency,[3],inactive
CO[C@@H]1[C@@H](O)[C@@H](O[C@H]2CC[C@]3(C=O)C4CC[C@]5(C)[C@@H](C6=CC(=O)OC6)CC[C@]5(O)[C@@H]4CC[C@H]3C2)O[C@@H](C)[C@H]1O[C@@H]1O[C@H](CO[C@@H]2O[C@H](CO)[C@@H](O)[C@H](O)[C@H]2O)[C@@H](O)[C@H](O)[C@H]1O (stereo partly drawn),activation,[1],-9.92%
same,Potency,[2],inactive
same,Potency,[3],inactive
COC1CC(OC2CCC3(C)C(=CCC4C3CCC3(C)C(C(C)OC5OC(COC6OC(CO)C(O)C(O)C6O)C(O)C(O)C5O)CCC43O)C2)OC(C)C1OC1OC(C)C(O)C(OC)C1O (stereo not drawn),activation,[1],5.34%
same,Potency,[2],inactive
same,Potency,[3],inactive
CN1CCC2=C(C1)c1ccccc1Cc1ccccc12,activation,[1],16.2%
same,Potency,[2],inactive
same,Potency,[3],inactive
O=C(N[C@H]1N=C(c2ccccc2F)c2cccc3c2N(CC3)C1=O)c1cc2ccccc2[nH]1,activation,[1],6.33%
same,Potency,[2],inactive
same,Potency,[3],inactive
CC[C@H]1C[C@@H]2CC[C@@H](O2)[C@@H](C)C(=O)O[C@H](CC)C[C@H]2CC[C@H](O2)[C@H](C)C(=O)O[C@@H](C)C[C@@H]2CC[C@@H](O2)[C@@H](C)C(=O)O[C@H](CC)C[C@H]2CC[C@H](O2)[C@H](C)C(=O)O1,activation,[1],-0.893%
same,Potency,[2],inactive
same,Potency,[3],inactive
C[C@]12CC[C@H](O)CC1=CC[C@@H]1C2CC[C@]2(C)[C@@H](C3=CC(=O)OC3)CC[C@]12O (stereo partly drawn),activation,[1],2.29%
same,Potency,[2],inactive
same,Potency,[3],inactive
CC(=O)OC[C@]12[C@H](OC(C)=O)C(=O)[C@@H]3[C@@H](O)[C@@]14O[C@@]3(C)COC(=O)c1cccnc1[C@@H](C)[C@H](C)C(=O)O[C@@H]([C@H](OC(C)=O)[C@@H]2OC(C)=O)[C@]4(C)O,activation,[1],21.4%
same,Potency,[2],inactive
same,Potency,[3],inactive
CC(C)[C@]12O[C@H]1[C@@H]1O[C@]13[C@]1(O[C@H]1C[C@H]1C4=C(CC[C@@]13C)C(=O)OC4)[C@@H]2O,Potency,[1],269 nM (active)
same,Potency,[2],inactive
same,Potency,[3],inactive
same,Potency,[4],59 nM (active)
same,Potency,[7],29.5 nM (active)
same,Potency,[10],37.2 nM (active)
same,Potency,[9],37.2 nM (active)
same,Potency,[6],46.8 nM (active)
COc1cc(C)[nH]c(=O)c1CNC(=O)c1c(C)n([C@H](C)C2CCOCC2)c2ccccc12,activation,[1],-8.11%
same,Potency,[2],inactive
same,Potency,[3],inactive
same,viability,[4],113%
same,Potency,[7],inactive
same,Potency,[10],inactive
same,Potency,[5],inactive
same,Potency,[9],inactive
same,Potency,[6],inactive
